A selection: hits, their analogues and other compounds. The true share with any hit is near 1.5%.
BLM helicase inh – blocks DNA unwinding by human BLM helicase; P54132; recombinant BLM DNA unwinding, fluorescence dequenching; Potency, µM (titrated, usually from 56.1 µM), without a hit: at the highest dose activity change, negative = inhibition, usual class: inhibitors; 0.2% of 350,000 active;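 further: potency means the concentration at half of the fitted maximal effect; plate controls were vehicle for no effect and no enzyme for full effect; nearly all actives have a fitted effect of over 35% in size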
RECQ1 inh – RECQ1 (human) helicase inhibition | AID 2549 | 0.54% of 240,000 active | Potency, µM (doses to about 57.3 µM), without a hit: at the top dose activity, negative = inhibition, actives largely listed as inhibitors | P46063 | RECQ1 DNA unwinding, red fluorescence kinetic read;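 further: potency means the concentration at half of the fitted maximal effect; plate controls were vehicle for no effect and no enzyme for full effect; nearly all actives have a fitted effect of over 30% in size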
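50 nM RECQ1T1 preincubated 15 min with compound in Tris pH 8.0 buffer with MgCl2, DTT, Tween-20 and 2.5 ug/ml poly(dI-dC); started with 200 nM TAMRA/BHQ-2 forked duplex and 2 mM ATP. Unwinding read as fluorescence (525/598 nm), two reads 2 h apart.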
FEN1 inhibitor – human FEN1 inhibition; P39748; Recombinant FEN1 flap cleavage, fluorescence, 15 min; Potency, µM (top dose mostly 114 µM), for inactives: at the highest dose activity change, negative = inhibition, usual class: inhibitors; 0.35% of 390,000 active; AID 588795; further: potency means the concentration at half of the fitted maximal effect; nearly all actives have a fitted effect of over 65% in size
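Concentration–response screening of FEN1 (10 nM): 15 min compound preincubation at room temperature, reaction started with 50 nM substrate and read at 0 and 15 min. Corrected, normalized data were fitted by a four-parameter Hill equation.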
PI5P4K alpha inh – inhibitors of human PI5P4K alpha; max response, %; 1.2% of 330,000 active; PI5P4Kalpha enzyme, ADP-Glo luminescence, 60 min; stronger effect = lower value; AID 652105; P48426; active means max response of -50% or lower; inconclusive means between -30% and -50%; inactive means -30% or higher; further: value at the top dose of about 77 µM
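ADP-Glo luminescence end-point after a 60 min room-temperature kinase reaction. PI5P4Kalpha and substrate in HEPES pH 7.4 buffer with EGTA, 0.1% CHAPS and 5% DMSO; ATP at 5 microM final.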
WRN inhibitor – WRN helicase (human) inhibition; WRN helicase unwinding, fluorescent forked duplex, kinetic; Q14191; 0.46% of 360,000 active; AID 651768; Potency, µM (titrated, usually from 114 µM), inactives show at the top dose activity change, negative = inhibition, usual class: inhibitors; further: potency means the concentration at half of the fitted maximal effect; nearly all actives have a fitted effect of over 55% in size
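Fluorescence dequenching readout, ex 525 nm/em 598 nm, kinetic mode: forked duplex DNA (100 nM final) with adjacent fluorophore and quencher unwound by WRN (20 nM final) with 2 mM ATP. Compound preincubation 15 min, room temperature.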
APEX1 inh – APE1 (human) endonuclease inhibition; recombinant APE1, TAMRA/BHQ-2 abasic DNA cleavage fluorescence; Potency, µM (series often up to 65.8 µM), without a hit: at the highest dose activity change, negative = inhibition, most hits filed as inhibitors; 0.35% of 350,000 active; AID 2517;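 further: potency means the concentration at half of the fitted maximal effect; plate controls were vehicle for no effect and reference inhibitor for full effect; nearly all actives have a fitted effect of over 55% in size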
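Endonuclease cleavage of a quenched abasic-site DNA duplex (50 nM) by APE1 (0.75 nM) was tracked by TAMRA dequenching. Compounds were preincubated with enzyme 15 min at room temperature; data normalized to buffer-only and DMSO wells plus NSC13755 control.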
* marks the source's active call; other numbers are inactive results; i = inactive; ? = inconclusive; / = no result given; ! = not active in a repeat; [ ] = another dose, or the depositor's remark. Unless noted, the call rests on the fitted dose curve; in most records, active means well fitted curve in the direction sought with a large enough effect; inconclusive means small, poorly fitted or top-dose-only effect, or another doubt; inactive means no such curve, though single readings can be large; an effect the other way counts as inactive or inconclusive. Unless noted, on the % scale 0 is the no-effect control and ±100 the full control effect.

SMILES	BLM helicase inh	RECQ1 inh	FEN1 inhibitor	PI5P4K alpha inh	WRN inhibitor	APEX1 inh
O=C(N/N=C/c1ccc(O)c(O)c1O)/C(=C/c1ccc([N+](=O)[O-])cc1)NC(=O)c1ccccc1	-15%	4%	?	-86*	40µM*	1%
Brc1cccc[n+]1CCCCCC[n+]1ccccc1Br	/	/	79µM*	/	/	/
c1ccc2c(c1)CC/C2=N/Nc1nc2ccccc2[nH]1	-6%	35µM*	1%	-22	?	-9%
CC(C)(C)n1ncc2c(=O)n(Cc3ccc(Cl)c(OC(F)(F)F)c3)cnc21	/	/	-32%	/	/	-7%
O=S(=O)(Nc1cccc2cccnc12)c1ccccc1O	-7%	-1%	/	/	/	-3%
O=C(Nc1ccccc1C(F)(F)F)NC1(C(=O)N2CCOCC2)CCCCC1	/	/	-11%	-88*	?	/
CCC1NC(=O)C(NC(=O)c2ncccc2O)C(C)OC(=O)C(c2ccccc2)NC(=O)C2CC(=O)CCN2C(=O)C(Cc2ccccc2)N(C)C(=O)C2CCCN2C1=O (configuration not stated)	-2%	/	/	/	/	/
O=C(CSc1ncnc2scc(-c3ccccc3)c12)Nc1ccc(C(=O)O)cc1	-8%	-8%	2%	-85*	3%	-1%
Cc1c(C#N)c(O)[nH]c(=O)c1N=Nc1ccc(S(N)(=O)=O)cc1	-6%	/	-26%	-76*	?	?
Cc1nc2c(C(=O)N(C)Cc3ccccc3)c[nH]n2c(=O)c1Cc1ccc(Cl)cc1	-4%	/	?	/	/	/
Cc1ccc(C(=O)OCC(=O)Nc2cccc(S(=O)(=O)N3CCCCC3)c2)o1	/	/	-1%	-2	-13%	15%
CCOC(=O)C1=C(C)N(CCCC(=O)O)C(=O)NC1c1ccccc1 (configuration not stated)	/	/	-10%	-57*	3%	/
Cc1ccc(O)c2ncccc12	8%	/	/	/	/	/
N#Cc1ccccc1S(=O)(=O)N1CCN(C(=O)c2cc3c(s2)CCC3)CC1	/	/	-8%	?	-13%[11.6 µM]	5.3µM*
CCS(=O)(=O)C1=NSC2=NC(=O)/C(=C\c3ccc(OC(=O)c4ccco4)c(OC)c3)C(=N)N21	-6%	/	-8%	-66*	-29%	39%
CC(=O)OCC(=O)[C@@]1(O)CCC2C3CC(C)C4=CC(=O)C=CC4(C)C3C(O)CC21C (some centres not stated)	3%	5%	/	/	/	?
Cc1c(Cl)cccc1N1CCn2c1nc1c2c(=O)n(CC(=O)O)c(=O)n1C	1%	/	2%	/	/	/
Oc1c(Br)cc(Br)cc1/C=N/NC(=S)N[C@H]1CC2C=CC1C2 (some centres not stated)	-20%	-24%	-12%	-89*	-19%	-3%
C=CCc1ccccc1OCCn1c(C2CC(=O)N(Cc3ccc(F)cc3)C2)nc2ccccc21 (configuration not stated)	-2%	/	-5%	/	/	/
CC(C)/C=C1\CC/C(=C\c2ccc(N(C)C)cc2)C1=O	-4%	-10%	-11%	5	-32%	-5%
COc1cc(/C=C2\C(=O)NN(c3ccccc3)C2=O)cc([N+](=O)[O-])c1O	-7%	-19%	?	-70*	?	?
C=CCn1c(NC(=O)c2ccccc2Cl)c(C#N)c2nc3ccccc3nc21	1µM*	?	?	/	-11%[11.6 µM]	-5%
CCOc1ccc(N2CSC3=C(C#N)C(c4ccco4)CC(=O)N3C2)cc1 (configuration not stated)	?	?	-4%	/	5%	32µM*
Cc1ccc(CNC(=O)c2c(-c3cccc(Br)c3)noc2C)o1	0%	/	-16%	/	/	/
COc1ccc(-c2[nH]n(-c3ccc([N+](=O)[O-])cc3)c(=O)c2C=NCc2ccncc2)cc1	7.9µM*	-11%	-10%	7	?	5%
SMILES	BLM helicase inh	RECQ1 inh	FEN1 inhibitor	PI5P4K alpha inh	WRN inhibitor	APEX1 inh
O=C(O)CC/C(=C\c1cc([N+](=O)[O-])ccc1Cl)c1nc2ccccc2s1	0%	4%	-13%	3	-5%	-4%
COc1ccc(C(=O)OCC(=O)Nc2ncc([N+](=O)[O-])s2)cc1OC	/	/	35µM*	-77*	50µM*	?
c1ccc(N2N=C(c3cccs3)CC2c2ccco2)cc1 (configuration not stated)	-8%	?	-18%	-1	-19%	-6%
C#CCOCCOCCOCCNc1nc(N2CCN(C(=O)C(Cc3cc4ccccc4[nH]3)n3cc(C(N)C(C)CC)nn3)CC2)nc(N2CCN(C(=O)C(Cc3cc4ccccc4[nH]3)n3cc(C(N)C(C)CC)nn3)CC2)n1 (configuration not stated)	-6%	?	?	-52*	-30%	7%
CC[C@]12c3[nH]c4cc(CCC(=O)N(C)C)ccc4c3CCN1C(=O)[C@@H](CC(=O)NCCCOC)C[C@@H]2C(=O)N1CCN(C(=O)C2CC2)CC1	/	/	14%	?	2%	21µM*
COc1ccc(/C=C/C(=O)Nc2nc3n(n2)C(c2ccc(F)cc2)C=C(c2ccccc2)N3)cc1 (configuration not stated)	-1%	/	-15%	/	/	/
CCC(C)(C)c1ccc(CC(C)CN2C[C@@H](C)O[C@@H](C)C2)cc1 (some centres not stated)	4%	/	/	/	/	/
Cc1cc(-c2nc3ncccc3o2)ccc1NC(=O)c1ccc([N+](=O)[O-])o1	/	/	?	-58*	-36%	/
Nc1ccc2c(O)cc(S(=O)(=O)O)cc2c1	/	/	8.9µM*	-58*	?	/
COc1ccc2ccc3c(c2c1)N=CC1(O3)N(C)c2ccccc2C1(C)C (configuration not stated)	-8%	?	?	/	79µM*	-7%
COC(=O)c1ccc(NC(=O)C(=O)c2cccn2C)cc1	-14%	-2%	12%	-53*	-4%	-5%
Cc1cccc(S(=O)Cc2ccc(C(=O)NC3CCCCCC3)o2)c1 (configuration not stated)	1%	/	1%	/	/	/
O=C(NCc1ccccc1Cl)c1ccc(-n2cnc3cccnc32)cc1	-1%	/	-14%	/	/	/
O=C(NN=Cc1cc(Br)c(O)c(Br)c1)c1ccccc1NS(=O)(=O)c1cccs1	/	/	-13%	-67*	-33%	4%
Cn1ncc([N+](=O)[O-])c1C(=O)Nc1ccccc1C(=O)O	1%	/	-5%	-52*	-1%	3%
Cc1cccc(C)c1NC(=O)Cn1nnc(C(=O)NCc2ccc(F)cc2)c1N	-6%	/	11%	/	/	/
Cc1ccc(/C=C2\SC(N3CCCC3)=NC2=O)cc1	0%	i	/	/	/	2%
Cc1cccc(OCCSc2nc3ccc(NC(=O)c4cccs4)cc3s2)c1	-7%	/	8%	/	/	/
Cc1ccc(NS(=O)(=O)c2ccc(-c3cnc(C4CC4)o3)cc2)cc1N(C)C	-4%	/	-6%	/	/	/
Cc1nc(-c2ccc(C(=O)O)cc2)cs1	-1%	-6%	3%	/	7%	3%
COc1ccc(C(CC(=O)N2CCOCC2)c2c(OC)cc(OC)c3c(-c4ccccc4)cc(=O)oc23)cc1 (configuration not stated)	22µM*!	-21%	-17%	?	-12%[11.6 µM]	32µM*!
Cn1cc(S(=O)(=O)c2ccccc2)c(=O)c2cc(F)c(N3CCCCCC3)cc21	1%	/	-3%	/	/	/
O=S(=O)(c1ccc(-c2n[nH]c(=S)o2)cc1)N1CCCC1	-5%	/	1%	-83*	-20%	5%
Cc1nn(C)c(C)c1/C=C1/SC(=S)NC1=O	-2%	13%	-1%	-78*	-2%	8%
COc1cc(NC(=O)Cn2ccn(-c3cc(C)cc(C)c3)c(=O)c2=O)cc(OC)c1	-3%	/	4%	/	/	/
